Source: the supplement of paper PMC11732987, “Enantioselective OTUD7B fragment discovery through chemoproteomics screening and high-throughput optimisation” (Communications Chemistry, 2025)

Columns and labels:
Experiment in all cases: log2 ratio of Biotin-Ahx-Ub-VS probe labelling (fragment/DMSO); higher = less target engagement (more negative = stronger competition), active = hit call of the paper (q ≤ 0.05, log2 ratio ≤ -1)
Conditions in all cases: compound concentration: 200 uM; treatment time: 3 h
USP34 = USP34 (UniProt Q70CQ2)
Sequence of USP34 (Q70CQ2 whole entry, the tested form may be a part): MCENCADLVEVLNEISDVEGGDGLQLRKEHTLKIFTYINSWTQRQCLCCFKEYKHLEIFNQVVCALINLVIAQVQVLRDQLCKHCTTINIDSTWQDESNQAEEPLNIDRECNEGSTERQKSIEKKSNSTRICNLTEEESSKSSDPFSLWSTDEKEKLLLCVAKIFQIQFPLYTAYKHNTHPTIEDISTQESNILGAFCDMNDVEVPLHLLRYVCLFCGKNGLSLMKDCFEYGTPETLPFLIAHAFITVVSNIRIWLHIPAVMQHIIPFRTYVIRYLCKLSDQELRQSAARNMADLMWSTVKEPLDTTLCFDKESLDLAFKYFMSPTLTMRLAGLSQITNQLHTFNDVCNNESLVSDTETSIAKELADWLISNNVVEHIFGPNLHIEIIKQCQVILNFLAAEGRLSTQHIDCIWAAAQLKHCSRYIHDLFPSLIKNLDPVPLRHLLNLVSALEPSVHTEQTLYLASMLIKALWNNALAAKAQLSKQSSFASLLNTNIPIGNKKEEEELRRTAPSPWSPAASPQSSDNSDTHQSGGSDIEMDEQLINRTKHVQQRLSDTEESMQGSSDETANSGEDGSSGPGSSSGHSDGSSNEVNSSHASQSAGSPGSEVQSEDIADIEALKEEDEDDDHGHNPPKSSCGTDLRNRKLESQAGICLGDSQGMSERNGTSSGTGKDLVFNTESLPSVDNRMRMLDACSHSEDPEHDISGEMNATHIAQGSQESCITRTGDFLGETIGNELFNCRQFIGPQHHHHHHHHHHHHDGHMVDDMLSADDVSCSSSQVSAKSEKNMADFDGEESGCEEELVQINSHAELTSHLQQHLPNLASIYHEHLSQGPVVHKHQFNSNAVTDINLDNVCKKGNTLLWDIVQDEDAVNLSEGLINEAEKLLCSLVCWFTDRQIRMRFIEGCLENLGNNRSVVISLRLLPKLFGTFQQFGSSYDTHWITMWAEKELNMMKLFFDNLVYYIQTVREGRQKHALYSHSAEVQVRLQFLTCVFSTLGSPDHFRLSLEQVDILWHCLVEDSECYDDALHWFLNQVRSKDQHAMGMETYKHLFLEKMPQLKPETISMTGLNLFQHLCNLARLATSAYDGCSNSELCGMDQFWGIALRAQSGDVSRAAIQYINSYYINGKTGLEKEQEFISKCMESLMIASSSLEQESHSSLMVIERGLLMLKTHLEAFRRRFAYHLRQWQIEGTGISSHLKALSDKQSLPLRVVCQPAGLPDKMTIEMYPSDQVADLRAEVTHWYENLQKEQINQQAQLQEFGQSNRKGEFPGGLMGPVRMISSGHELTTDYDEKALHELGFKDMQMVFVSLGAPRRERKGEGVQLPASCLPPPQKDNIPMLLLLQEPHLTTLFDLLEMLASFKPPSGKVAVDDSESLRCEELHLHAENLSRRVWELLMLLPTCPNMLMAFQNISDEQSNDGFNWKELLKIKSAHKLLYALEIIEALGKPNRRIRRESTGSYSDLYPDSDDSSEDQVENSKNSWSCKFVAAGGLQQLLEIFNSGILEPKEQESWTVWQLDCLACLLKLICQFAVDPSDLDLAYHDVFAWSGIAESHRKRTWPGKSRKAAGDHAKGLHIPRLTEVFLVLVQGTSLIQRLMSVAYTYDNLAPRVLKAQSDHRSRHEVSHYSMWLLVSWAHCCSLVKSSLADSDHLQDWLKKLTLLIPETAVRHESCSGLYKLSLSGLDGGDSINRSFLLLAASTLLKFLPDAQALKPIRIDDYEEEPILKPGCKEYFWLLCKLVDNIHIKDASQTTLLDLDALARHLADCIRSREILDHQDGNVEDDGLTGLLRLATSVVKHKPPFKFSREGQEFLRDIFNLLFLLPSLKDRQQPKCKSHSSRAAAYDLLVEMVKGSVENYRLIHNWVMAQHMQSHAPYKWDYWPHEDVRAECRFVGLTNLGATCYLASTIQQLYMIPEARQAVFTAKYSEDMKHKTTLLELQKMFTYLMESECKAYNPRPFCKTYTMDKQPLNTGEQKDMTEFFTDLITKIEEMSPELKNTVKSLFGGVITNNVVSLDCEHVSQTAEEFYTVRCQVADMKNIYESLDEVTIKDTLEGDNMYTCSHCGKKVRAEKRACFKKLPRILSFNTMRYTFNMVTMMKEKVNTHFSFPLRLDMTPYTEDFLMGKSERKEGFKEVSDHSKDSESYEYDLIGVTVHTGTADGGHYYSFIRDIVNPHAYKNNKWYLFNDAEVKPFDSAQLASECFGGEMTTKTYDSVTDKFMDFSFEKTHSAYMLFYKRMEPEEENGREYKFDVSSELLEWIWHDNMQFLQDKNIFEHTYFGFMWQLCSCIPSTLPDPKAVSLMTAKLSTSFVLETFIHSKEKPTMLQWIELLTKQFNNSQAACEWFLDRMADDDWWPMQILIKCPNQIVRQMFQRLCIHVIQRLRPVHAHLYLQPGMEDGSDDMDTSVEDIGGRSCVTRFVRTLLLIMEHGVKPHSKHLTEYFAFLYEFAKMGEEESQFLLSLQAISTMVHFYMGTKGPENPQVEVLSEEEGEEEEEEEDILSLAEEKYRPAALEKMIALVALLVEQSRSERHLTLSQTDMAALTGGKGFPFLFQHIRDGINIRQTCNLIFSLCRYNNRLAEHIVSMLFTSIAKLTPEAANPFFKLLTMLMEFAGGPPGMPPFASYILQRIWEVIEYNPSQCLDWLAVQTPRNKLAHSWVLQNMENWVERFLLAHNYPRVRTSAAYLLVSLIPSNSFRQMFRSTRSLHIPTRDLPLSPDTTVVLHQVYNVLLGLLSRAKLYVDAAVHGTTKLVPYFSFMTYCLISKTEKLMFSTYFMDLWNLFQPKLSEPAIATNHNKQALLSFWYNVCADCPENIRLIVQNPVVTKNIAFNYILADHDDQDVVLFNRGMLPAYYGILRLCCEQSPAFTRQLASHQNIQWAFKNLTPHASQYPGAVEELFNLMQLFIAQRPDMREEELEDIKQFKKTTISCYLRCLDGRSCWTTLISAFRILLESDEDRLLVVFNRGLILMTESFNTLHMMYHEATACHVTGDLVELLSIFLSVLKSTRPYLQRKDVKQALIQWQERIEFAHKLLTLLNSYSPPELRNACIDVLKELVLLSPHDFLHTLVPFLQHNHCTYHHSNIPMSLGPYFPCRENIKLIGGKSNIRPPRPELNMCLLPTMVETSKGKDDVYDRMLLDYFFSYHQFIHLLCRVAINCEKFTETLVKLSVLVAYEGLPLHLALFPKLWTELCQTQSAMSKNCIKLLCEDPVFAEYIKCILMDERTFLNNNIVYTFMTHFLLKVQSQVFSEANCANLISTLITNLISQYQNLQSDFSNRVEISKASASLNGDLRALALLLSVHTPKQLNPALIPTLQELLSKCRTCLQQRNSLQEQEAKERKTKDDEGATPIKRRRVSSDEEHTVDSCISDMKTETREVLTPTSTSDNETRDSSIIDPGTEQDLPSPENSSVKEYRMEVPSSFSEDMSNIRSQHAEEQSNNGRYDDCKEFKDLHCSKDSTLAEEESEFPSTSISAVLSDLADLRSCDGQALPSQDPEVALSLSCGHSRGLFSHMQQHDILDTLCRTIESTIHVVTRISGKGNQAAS
Method in brief: (§1)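 Labelling with Biotin-Ahx-Ub-VS (0.5 µM final, 1 h) followed a 3 h triplicate treatment of HEK293T lysate (495 µg per sample, Tris/CHAPS/IGEPAL buffer with protease inhibitors) with fragment at 200 µM or vehicle. Labelled DUBs were NeutrAvidin-enriched, digested with LysC and trypsin, and run by diaPASEF LC-MS/MS. The values, average log2 fragment/vehicle ratios by unpaired t-test, come from global-median-normalised Spectronaut label-free quantities. Proteins with ≥2 unique peptides were used.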

USP36 = molecular target: T1, USP36 (UniProt Q9P275)
T1 sequence (whole entry): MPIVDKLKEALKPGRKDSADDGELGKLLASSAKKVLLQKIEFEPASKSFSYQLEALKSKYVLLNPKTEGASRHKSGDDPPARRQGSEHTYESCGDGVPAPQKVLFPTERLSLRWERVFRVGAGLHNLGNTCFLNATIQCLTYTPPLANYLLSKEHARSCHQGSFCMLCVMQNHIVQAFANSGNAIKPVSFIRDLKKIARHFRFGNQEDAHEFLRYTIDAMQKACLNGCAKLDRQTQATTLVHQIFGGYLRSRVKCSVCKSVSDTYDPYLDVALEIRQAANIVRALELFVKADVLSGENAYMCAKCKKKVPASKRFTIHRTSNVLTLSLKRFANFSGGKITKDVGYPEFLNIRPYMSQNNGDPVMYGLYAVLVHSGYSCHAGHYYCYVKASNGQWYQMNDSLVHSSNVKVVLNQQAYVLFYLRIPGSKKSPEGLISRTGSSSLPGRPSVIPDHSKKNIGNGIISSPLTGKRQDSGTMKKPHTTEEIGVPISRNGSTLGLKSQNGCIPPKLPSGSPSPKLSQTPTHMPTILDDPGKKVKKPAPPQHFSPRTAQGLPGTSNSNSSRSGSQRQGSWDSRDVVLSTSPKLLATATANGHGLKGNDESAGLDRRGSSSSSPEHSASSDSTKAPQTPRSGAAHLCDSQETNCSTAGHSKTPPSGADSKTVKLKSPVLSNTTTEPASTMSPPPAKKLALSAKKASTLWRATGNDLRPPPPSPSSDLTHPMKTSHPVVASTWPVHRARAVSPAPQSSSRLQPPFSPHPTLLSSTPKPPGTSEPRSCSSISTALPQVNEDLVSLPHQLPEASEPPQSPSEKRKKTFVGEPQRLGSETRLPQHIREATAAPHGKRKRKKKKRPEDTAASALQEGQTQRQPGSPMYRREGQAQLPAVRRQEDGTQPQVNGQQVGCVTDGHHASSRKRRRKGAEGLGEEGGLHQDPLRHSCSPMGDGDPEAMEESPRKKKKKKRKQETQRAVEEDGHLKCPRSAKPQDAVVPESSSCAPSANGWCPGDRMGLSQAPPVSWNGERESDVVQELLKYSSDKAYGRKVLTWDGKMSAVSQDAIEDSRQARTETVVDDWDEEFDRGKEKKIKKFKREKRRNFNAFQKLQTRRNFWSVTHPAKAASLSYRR
Method in brief: as §1

USP38 = molecular target: T2, USP38 (UniProt Q8NB14)
T2 sequence (whole entry): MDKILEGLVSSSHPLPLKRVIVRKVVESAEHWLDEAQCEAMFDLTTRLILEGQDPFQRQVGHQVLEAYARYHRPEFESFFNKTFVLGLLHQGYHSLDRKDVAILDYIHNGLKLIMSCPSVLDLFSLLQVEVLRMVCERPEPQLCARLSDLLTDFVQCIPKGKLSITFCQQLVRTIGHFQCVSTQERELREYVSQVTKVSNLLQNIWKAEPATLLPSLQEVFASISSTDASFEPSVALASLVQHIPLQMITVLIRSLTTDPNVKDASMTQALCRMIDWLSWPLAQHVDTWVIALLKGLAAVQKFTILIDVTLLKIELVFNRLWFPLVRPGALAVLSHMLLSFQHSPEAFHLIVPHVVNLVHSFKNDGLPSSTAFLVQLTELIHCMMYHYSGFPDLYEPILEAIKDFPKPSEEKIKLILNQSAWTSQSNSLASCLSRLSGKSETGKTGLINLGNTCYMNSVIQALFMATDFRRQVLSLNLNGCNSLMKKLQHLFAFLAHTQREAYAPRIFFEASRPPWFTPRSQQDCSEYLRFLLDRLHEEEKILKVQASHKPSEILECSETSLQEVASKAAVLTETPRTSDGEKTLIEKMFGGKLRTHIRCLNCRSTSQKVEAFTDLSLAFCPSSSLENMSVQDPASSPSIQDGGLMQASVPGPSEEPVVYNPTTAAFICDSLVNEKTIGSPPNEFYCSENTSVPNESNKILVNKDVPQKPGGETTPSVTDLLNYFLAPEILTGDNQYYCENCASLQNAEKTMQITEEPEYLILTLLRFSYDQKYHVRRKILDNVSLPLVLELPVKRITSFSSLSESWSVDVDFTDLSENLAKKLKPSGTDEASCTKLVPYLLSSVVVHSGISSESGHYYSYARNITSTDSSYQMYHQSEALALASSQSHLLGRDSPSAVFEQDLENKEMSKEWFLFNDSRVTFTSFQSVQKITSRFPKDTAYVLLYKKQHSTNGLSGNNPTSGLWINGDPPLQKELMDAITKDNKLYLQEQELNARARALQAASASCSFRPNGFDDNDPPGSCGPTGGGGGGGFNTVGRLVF
Method in brief: as §1

USP39 = molecular target: T3, USP39 (UniProt Q53GS9)
T3 sequence (whole entry): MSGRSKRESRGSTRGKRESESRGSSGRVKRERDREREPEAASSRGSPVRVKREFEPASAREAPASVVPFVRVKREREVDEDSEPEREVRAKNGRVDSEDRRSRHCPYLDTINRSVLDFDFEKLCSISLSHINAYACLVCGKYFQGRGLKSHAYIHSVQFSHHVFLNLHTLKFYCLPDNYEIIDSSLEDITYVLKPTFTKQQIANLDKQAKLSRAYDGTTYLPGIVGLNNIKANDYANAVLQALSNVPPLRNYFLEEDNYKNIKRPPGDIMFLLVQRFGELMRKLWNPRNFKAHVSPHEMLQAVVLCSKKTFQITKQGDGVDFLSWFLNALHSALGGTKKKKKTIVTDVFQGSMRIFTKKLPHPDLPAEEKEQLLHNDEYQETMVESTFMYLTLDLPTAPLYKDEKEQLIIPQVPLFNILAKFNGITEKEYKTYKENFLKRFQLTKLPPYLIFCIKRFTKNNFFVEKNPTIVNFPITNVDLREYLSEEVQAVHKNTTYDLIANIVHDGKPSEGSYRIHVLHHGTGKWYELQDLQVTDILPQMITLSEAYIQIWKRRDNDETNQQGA
Method in brief: as §1

USP4 = molecular target: T4, USP4 (UniProt Q13107)
T4 sequence (whole entry): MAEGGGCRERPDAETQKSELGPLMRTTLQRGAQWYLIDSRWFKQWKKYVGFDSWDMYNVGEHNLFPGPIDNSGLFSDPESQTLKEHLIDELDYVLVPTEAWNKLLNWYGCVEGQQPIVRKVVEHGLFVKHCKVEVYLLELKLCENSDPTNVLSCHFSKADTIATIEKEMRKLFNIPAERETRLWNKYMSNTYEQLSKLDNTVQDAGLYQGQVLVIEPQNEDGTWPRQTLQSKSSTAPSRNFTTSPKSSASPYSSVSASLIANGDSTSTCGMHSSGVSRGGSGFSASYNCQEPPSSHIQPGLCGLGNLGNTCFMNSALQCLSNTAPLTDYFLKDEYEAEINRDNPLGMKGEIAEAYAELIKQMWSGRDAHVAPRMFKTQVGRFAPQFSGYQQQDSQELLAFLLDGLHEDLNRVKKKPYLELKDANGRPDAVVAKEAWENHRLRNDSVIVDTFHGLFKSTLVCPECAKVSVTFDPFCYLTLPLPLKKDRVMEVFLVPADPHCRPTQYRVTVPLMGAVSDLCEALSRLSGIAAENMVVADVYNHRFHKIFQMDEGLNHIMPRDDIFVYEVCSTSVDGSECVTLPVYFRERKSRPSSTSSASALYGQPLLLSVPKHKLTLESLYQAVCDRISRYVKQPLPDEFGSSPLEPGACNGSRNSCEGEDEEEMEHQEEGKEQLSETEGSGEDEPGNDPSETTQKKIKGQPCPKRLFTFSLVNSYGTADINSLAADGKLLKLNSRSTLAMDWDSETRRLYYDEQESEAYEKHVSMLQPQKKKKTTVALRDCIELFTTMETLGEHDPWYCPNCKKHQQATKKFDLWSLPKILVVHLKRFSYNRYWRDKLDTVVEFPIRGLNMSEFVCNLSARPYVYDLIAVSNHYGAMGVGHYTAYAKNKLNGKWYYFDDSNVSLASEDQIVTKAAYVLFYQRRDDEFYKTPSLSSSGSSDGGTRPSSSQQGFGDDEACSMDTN
Method in brief: as §1

Measured: log2 ratio of Biotin-Ahx-Ub-VS probe labelling

Cl.Cn1ncc2c1CC(NC(=O)CCl)CC2 (stereo not given)
inactive: USP34 0.0665 | USP36 -0.0622 | USP38 0.034 | USP39 -0.0219 | USP4 0.0879
